Holding throughout (assay): DAPPL (digital affinity profiling via proximity ligation, sequencing); 10 mM Tris-HCl pH 7.5, 50 mM NaCl, 1 mM DTT, 4% glycerol, room temperature, 30 min; GST-TFs on glutathione beads, 16-mer random dsDNA library, 0.1% formaldehyde crosslink after washing; high values mean tight binding
One assay addresses T1, FLI1 (Homo sapiens, UniProt Q01543 1-452).
T1 sequence: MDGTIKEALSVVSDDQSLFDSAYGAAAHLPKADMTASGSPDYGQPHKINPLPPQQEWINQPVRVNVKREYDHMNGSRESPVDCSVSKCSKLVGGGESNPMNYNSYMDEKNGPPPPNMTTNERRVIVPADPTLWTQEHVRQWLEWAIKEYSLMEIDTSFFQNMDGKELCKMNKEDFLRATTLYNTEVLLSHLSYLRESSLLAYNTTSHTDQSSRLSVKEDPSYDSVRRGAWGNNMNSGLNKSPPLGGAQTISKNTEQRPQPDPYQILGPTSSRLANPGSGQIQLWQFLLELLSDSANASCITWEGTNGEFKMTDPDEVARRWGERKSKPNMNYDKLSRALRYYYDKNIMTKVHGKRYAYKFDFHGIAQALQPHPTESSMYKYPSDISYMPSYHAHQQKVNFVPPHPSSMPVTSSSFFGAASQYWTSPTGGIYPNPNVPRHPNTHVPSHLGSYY
As to conditions: protein: recombinant; tags: N-terminal GST; dsDNA, one strand shown. The method in brief:
(§1)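 Human transcription factors were made in yeast as GST fusions, captured on glutathione beads and barcoded with DNA. With a tag-only sample included, the pool was incubated with 200 nmole of a random double-stranded 16-mer DNA library in Tris/NaCl/DTT/glycerol buffer at room temperature for 30 min, then crosslinked with 0.1% formaldehyde after washing, ligated by proximity, amplified and sequenced. For binding signal, each hexamer's read frequency for a factor is divided by its frequency for the tag-only sample.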

The target of another assay is T2, ELK1 (Homo sapiens, UniProt P19419 1-428).
T2 sequence: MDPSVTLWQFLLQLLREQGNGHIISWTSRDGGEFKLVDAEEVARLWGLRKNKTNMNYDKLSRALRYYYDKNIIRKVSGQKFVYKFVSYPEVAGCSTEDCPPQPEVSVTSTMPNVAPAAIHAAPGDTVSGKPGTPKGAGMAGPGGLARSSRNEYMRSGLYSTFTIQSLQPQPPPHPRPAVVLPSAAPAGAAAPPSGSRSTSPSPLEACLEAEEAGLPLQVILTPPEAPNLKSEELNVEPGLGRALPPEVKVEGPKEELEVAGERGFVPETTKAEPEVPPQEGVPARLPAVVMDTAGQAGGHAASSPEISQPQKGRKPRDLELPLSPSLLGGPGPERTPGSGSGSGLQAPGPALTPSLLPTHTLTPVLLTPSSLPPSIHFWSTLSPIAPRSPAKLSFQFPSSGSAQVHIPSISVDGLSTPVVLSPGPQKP
As to conditions: protein: recombinant; tags: N-terminal GST; dsDNA, one strand shown. The method in brief: as §1

For the next assay, the target named is T3, GABPA (Homo sapiens, UniProt Q06546 1-454).
T3 sequence: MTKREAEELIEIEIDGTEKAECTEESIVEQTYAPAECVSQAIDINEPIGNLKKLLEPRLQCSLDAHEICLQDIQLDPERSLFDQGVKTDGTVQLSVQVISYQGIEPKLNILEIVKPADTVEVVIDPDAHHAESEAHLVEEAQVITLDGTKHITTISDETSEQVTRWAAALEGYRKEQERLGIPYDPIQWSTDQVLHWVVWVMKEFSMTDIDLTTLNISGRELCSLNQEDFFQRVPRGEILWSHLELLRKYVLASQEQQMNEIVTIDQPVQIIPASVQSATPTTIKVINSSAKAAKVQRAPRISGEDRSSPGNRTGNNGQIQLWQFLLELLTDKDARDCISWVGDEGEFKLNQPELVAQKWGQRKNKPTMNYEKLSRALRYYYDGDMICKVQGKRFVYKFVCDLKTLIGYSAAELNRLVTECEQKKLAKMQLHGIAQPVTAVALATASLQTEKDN
The note with it: protein: recombinant; tags: N-terminal GST; dsDNA, one strand shown. The method, boiled down: as §1

The target of the next assay is T4, ERG (Homo sapiens, UniProt P11308 1-479).
T4 sequence: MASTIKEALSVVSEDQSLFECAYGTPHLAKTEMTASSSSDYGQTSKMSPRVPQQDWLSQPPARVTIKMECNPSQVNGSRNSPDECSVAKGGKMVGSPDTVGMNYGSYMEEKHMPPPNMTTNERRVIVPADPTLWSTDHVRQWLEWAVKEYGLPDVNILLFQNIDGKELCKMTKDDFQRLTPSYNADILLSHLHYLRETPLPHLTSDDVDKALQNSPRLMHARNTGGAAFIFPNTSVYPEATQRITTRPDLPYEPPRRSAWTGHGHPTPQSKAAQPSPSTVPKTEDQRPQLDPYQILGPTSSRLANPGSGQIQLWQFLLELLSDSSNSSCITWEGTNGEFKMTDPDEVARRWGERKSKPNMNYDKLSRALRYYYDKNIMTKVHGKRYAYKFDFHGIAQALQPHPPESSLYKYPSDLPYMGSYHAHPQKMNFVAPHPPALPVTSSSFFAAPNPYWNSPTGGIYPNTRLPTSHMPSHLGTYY
The note with it: protein: recombinant; tags: N-terminal GST; dsDNA, one strand shown. The method, boiled down:
as §1

The next assay concerns the target ELF1 (Homo sapiens, UniProt P32519 1-619). The note with it: protein: recombinant; tags: N-terminal GST; dsDNA, one strand shown. The method in brief:
as §1

The next assay concerns the target T5, EHF (Homo sapiens, UniProt Q9NZC4 1-300).
T5 sequence: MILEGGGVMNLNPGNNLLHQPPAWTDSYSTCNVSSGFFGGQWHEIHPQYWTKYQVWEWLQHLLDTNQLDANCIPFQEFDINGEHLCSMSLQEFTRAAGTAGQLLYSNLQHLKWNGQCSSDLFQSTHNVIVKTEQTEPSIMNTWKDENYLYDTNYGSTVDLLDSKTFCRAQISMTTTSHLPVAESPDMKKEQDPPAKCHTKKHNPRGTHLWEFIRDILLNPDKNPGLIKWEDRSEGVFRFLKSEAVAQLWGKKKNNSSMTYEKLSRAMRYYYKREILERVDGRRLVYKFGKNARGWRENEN
As to conditions: protein: recombinant; tags: N-terminal GST; dsDNA, one strand shown. The method, boiled down: as §1

In another assay the target is SPI1 (Homo sapiens, UniProt P17947 1-270). As to conditions: protein: recombinant; tags: N-terminal GST; dsDNA, one strand shown. The method in brief: as §1
The next assay deals with SPIB (Homo sapiens, UniProt Q01892 1-262). The note with it: protein: recombinant; tags: N-terminal GST; dsDNA, one strand shown. The method in brief:
as §1

A further assay addresses T6, ELK3 (Homo sapiens, UniProt P41970 1-407).
T6 sequence: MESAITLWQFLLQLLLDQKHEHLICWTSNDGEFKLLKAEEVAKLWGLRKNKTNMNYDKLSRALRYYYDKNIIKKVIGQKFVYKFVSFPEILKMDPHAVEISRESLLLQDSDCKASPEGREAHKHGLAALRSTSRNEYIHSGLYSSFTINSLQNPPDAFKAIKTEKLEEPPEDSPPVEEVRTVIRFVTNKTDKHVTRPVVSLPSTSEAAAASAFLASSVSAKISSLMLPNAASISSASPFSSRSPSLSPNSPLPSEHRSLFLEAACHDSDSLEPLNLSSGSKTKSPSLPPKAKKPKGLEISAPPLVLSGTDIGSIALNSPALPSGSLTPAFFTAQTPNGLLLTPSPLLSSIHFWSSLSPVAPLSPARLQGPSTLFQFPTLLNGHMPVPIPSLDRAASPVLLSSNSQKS
The note with it: protein: recombinant; tags: N-terminal GST; dsDNA, one strand shown. The method, boiled down: as §1

Another assay concerns the target T7, FEV (Homo sapiens, UniProt Q99581 1-238).
T7 sequence: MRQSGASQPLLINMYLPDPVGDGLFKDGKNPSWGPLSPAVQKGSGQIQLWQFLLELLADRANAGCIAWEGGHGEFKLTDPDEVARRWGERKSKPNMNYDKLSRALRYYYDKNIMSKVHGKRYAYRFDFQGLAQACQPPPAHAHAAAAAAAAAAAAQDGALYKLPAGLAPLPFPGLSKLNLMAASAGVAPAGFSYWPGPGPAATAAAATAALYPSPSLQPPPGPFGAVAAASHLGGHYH
As to conditions: protein: recombinant; tags: N-terminal GST; dsDNA, one strand shown. The method in brief:
as §1

For the next assay, the target named is ETV5 (Homo sapiens, UniProt P41161 1-510). The note with it: protein: recombinant; tags: N-terminal GST; dsDNA, one strand shown. The method in brief: as §1
The target of the next assay is HSF1 (Homo sapiens, UniProt Q00613 1-529). The note with it: protein: recombinant; tags: N-terminal GST; chain copies: 3; dsDNA, one strand shown. The method, boiled down: as §1
In a further assay the target is T8, SPIC (Homo sapiens, UniProt Q8N5J4 1-248).
T8 sequence: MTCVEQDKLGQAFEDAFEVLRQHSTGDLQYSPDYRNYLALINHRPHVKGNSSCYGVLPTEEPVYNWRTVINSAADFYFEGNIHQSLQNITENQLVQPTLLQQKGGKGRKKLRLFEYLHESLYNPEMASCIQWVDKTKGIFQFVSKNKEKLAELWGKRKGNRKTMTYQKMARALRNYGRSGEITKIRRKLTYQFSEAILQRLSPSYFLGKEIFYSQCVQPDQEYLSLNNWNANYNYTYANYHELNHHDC
The note with it: protein: recombinant; tags: N-terminal GST; dsDNA, one strand shown. The method in brief: as §1

The target of another assay is ELF4 (Homo sapiens, UniProt Q99607 1-663). As to conditions: protein: recombinant; tags: N-terminal GST; dsDNA, one strand shown. The method, boiled down:
as §1

For another assay, the target named is T9, ELK4 (Homo sapiens, UniProt P28324-2 1-405).
T9 sequence: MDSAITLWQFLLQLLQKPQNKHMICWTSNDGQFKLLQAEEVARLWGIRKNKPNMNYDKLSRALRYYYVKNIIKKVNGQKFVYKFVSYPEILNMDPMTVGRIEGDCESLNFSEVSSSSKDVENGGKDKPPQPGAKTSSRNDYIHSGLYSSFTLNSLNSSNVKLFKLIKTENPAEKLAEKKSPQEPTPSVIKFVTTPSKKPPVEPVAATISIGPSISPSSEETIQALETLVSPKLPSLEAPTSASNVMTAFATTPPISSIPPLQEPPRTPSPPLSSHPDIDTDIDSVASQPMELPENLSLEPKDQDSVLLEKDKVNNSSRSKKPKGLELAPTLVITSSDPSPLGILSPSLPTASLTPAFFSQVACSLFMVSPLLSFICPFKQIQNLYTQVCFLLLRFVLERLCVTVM
The note with it: protein: recombinant; tags: N-terminal GST; dsDNA, one strand shown. The method in brief:
as §1

Another assay concerns the target T10, ETV2 (Homo sapiens, UniProt O00321 1-342).
T10 sequence: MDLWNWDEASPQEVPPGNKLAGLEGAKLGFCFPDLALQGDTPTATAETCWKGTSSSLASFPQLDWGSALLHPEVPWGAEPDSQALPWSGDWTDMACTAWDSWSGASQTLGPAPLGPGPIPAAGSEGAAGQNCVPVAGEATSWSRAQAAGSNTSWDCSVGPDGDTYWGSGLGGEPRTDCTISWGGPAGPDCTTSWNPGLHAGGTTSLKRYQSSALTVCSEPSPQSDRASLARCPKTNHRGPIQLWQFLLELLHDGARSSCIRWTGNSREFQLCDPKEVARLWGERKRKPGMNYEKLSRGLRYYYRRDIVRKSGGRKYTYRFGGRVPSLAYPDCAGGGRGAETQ
As to conditions: protein: recombinant; tags: N-terminal GST; dsDNA, one strand shown. The method in brief:
as §1

The target in a further assay is T11, ELF3 (Homo sapiens, UniProt P78545 1-371).
T11 sequence: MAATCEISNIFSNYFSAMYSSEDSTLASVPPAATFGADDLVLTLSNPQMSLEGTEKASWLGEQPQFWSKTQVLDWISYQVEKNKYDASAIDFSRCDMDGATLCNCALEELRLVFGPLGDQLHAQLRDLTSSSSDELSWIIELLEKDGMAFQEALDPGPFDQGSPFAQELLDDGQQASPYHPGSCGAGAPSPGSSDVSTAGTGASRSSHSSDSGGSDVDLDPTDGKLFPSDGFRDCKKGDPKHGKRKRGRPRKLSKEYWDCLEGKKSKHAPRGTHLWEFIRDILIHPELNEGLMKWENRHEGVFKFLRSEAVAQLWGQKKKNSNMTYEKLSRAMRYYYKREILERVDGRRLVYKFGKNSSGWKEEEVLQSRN
As to conditions: protein: recombinant; tags: N-terminal GST; dsDNA, one strand shown. The method, boiled down: as §1

For a further assay, the target named is CRX (Homo sapiens, UniProt O43186 1-299). As to conditions: protein: recombinant; tags: N-terminal GST; dsDNA, one strand shown. The method, boiled down: as §1
The next assay addresses ETV1 (Homo sapiens, UniProt P50549 1-477). As to conditions: protein: recombinant; tags: N-terminal GST; dsDNA, one strand shown. The method, boiled down: as §1

Sequence of SPIB (Q01892 whole entry): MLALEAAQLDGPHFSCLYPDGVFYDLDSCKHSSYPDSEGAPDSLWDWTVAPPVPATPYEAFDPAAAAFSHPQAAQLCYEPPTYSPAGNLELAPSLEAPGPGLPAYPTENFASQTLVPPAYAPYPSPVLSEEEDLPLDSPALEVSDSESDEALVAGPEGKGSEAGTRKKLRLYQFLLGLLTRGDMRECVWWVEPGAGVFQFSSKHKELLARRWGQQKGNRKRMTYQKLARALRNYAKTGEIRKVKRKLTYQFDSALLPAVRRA
Sequence of HSF1 (Q00613 whole entry): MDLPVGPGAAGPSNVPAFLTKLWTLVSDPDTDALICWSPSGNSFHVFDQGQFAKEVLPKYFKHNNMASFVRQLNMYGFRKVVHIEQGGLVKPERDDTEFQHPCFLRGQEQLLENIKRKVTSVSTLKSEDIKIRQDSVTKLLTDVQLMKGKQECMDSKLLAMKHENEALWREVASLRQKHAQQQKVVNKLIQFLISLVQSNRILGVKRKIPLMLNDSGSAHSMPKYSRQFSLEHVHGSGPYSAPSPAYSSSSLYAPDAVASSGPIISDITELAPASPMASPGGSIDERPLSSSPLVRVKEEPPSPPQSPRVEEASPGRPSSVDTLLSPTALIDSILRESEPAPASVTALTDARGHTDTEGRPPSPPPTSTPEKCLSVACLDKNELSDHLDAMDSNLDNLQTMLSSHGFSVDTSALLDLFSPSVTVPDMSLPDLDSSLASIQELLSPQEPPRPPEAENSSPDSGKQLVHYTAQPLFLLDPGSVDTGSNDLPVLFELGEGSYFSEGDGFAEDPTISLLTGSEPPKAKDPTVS
Sequence of ELF1 (P32519 whole entry): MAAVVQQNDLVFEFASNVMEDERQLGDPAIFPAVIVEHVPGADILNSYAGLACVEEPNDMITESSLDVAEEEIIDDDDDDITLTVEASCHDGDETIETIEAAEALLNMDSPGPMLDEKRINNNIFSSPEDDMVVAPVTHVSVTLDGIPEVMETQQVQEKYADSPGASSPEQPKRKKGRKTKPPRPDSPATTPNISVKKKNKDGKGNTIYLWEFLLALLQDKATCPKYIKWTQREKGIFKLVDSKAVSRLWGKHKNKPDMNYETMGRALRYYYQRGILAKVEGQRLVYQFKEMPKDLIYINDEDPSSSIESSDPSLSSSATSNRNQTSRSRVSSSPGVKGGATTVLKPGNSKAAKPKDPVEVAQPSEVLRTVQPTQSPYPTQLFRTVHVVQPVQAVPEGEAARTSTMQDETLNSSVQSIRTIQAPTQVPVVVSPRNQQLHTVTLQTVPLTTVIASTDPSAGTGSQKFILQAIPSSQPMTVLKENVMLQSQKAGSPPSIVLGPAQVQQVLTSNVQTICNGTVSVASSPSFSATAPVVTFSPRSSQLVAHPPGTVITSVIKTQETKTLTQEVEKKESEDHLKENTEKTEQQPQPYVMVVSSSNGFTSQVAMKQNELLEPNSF
Sequence of ETV1 (P50549 whole entry): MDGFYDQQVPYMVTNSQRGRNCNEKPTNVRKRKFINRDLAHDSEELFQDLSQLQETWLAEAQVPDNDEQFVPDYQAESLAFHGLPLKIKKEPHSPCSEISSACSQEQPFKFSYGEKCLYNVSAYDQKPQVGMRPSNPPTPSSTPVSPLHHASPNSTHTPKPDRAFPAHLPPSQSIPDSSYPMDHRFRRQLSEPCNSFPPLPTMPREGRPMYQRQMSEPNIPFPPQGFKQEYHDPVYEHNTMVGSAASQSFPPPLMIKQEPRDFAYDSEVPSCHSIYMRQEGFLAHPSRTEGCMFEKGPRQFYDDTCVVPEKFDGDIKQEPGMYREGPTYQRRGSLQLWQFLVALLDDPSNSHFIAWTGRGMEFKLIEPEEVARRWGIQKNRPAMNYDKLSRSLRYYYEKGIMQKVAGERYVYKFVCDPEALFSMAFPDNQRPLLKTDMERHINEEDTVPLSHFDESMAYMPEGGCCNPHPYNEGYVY
Sequence of ELF4 (Q99607 whole entry): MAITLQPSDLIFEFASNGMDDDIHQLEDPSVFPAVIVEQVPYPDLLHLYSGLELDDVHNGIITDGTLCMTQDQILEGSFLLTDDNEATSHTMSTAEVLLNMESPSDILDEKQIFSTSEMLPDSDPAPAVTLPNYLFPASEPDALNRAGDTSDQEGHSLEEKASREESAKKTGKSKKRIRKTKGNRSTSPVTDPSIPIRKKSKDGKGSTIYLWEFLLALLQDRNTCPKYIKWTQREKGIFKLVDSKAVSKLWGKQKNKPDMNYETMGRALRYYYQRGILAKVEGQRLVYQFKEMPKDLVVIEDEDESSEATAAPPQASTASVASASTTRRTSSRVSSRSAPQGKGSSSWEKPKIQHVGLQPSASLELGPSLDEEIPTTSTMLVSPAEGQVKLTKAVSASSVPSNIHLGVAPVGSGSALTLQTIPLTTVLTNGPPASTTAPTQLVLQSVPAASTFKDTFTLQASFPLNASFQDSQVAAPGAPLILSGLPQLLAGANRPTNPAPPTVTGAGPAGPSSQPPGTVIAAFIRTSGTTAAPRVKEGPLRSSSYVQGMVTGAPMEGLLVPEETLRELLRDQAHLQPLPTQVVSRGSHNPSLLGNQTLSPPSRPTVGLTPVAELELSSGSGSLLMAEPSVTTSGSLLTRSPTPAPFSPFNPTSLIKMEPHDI
Sequence of ETV5 (P41161 whole entry): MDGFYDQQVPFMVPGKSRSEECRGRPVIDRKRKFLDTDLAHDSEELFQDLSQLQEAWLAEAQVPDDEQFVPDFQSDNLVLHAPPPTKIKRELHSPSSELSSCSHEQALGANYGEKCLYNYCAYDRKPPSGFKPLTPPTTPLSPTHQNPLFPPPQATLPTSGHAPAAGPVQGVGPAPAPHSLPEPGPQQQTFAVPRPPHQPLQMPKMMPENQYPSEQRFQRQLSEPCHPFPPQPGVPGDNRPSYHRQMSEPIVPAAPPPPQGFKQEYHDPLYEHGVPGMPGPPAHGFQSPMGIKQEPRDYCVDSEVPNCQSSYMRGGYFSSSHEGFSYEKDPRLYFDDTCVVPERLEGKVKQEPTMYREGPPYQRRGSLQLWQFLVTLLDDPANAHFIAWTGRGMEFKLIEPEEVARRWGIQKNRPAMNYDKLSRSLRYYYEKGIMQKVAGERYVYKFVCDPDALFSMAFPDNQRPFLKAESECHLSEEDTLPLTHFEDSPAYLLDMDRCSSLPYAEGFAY
Sequence of CRX (O43186 whole entry): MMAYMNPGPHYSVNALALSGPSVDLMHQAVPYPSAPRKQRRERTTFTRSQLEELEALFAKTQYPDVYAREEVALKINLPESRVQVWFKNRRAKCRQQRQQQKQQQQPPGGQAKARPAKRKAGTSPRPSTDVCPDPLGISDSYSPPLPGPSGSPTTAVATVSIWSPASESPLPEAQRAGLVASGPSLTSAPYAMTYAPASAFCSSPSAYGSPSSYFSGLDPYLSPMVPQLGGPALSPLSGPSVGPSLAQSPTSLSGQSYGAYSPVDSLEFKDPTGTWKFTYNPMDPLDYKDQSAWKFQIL

With TTGACC, the binding signal with FLI1 is 1.4 fold enrichment (6-mer frequency, TF over GST control); with ELK1, 1.44 fold enrichment (6-mer frequency, TF over GST control); with GABPA it was 1.56 fold enrichment (6-mer frequency, TF over GST control); in the assay with ERG, 1.49 fold enrichment (6-mer frequency, TF over GST control); with ELF1, 1.43 fold enrichment (6-mer frequency, TF over GST control); with EHF, 1.46 fold enrichment (6-mer frequency, TF over GST control). Further, the binding signal was 1.34 fold enrichment (6-mer frequency, TF over GST control) with SPI1; 1.46 fold enrichment (6-mer frequency, TF over GST control) with SPIB; 1.54 fold enrichment (6-mer frequency, TF over GST control) in the assay with ELK3; 1.33 fold enrichment (6-mer frequency, TF over GST control) with FEV; 1.41 fold enrichment (6-mer frequency, TF over GST control) in the assay with ETV5; 1.16 fold enrichment (6-mer frequency, TF over GST control) in the assay with HSF1. Also, the binding signal with SPIC was 1.45 fold enrichment (6-mer frequency, TF over GST control); with ELF4, 1.44 fold enrichment (6-mer frequency, TF over GST control); in the assay with ELK4, 1.4 fold enrichment (6-mer frequency, TF over GST control); with ETV2, 1.38 fold enrichment (6-mer frequency, TF over GST control); with ELF3, 1.27 fold enrichment (6-mer frequency, TF over GST control); in the assay with CRX, 1.19 fold enrichment (6-mer frequency, TF over GST control). Further, in the assay with ETV1, the binding signal is 1.41 fold enrichment (6-mer frequency, TF over GST control).

For the origin of these results see publication PMC7862700, “An all-to-all approach to the identification of sequence-specific readers for epigenetic DNA modifications on cytosine”.
